This is an account of results in ChEMBL document CHEMBL4513216, “Probing the Open Global Health Chemical Diversity Library for Multistage-Active Starting Points for Next-Generation Antimalarials” (ACS Infect Dis, 2020).

About 8,600 (12%) of roughly 69,000 compounds showed an effect of 50% or more. The sample holds strong results, similar compounds and a random draw of the others, so the mix is not that of the screen.

For the assay, the system named is Plasmodium berghei. Briefly: Screen against P. berghei liver stage (PbLuc), transformed with Luciferase, at 10uM. Type of assay: functional, HepG2. To be noted: tested at 10 uM.
Take `COc1ccc(-c2nc3c([nH]2)CCNC3C(=O)O)c2ccc(C)nc12` (centres undefined): the INHIBITION was 36.6%.
Take `COCC(=O)N1CCCCC1c1nc(N(C)C)ncc1-c1cc(C)no1` (centres undefined): the INHIBITION worked out at 17.435%.
Regarding `O=C1CC2(CCCNC2)C(=O)N1Cc1ccc(F)cc1` (centres undefined), the INHIBITION is recorded as 4.06%.
For the compound `CC(C)OCc1nn(CC2CC2)c2c1CN(Cc1ccco1)CC2`, the INHIBITION is listed as -107%.
As for `Cc1ncoc1C(=O)N1CCCC(c2ccc3c(N)nn(C)c3n2)C1` (centres undefined), the INHIBITION is 5.2%.
For `CS(=O)(=O)CCC(=O)N(Cc1c(F)cccc1F)C1CCCC1`, the INHIBITION is given as 55%.
In the case of `CC(C)Oc1cc(N2CCN(Cc3ccsc3)C(CCO)C2)nc(N)n1` (centres undefined), the INHIBITION was 49.4%.
Consider `Cc1cnc(N(C)Cc2cnc3ccccc3n2)nc1N(C)C`, for which the INHIBITION was determined as 46.4%.
On to `Cc1cnc(C)c(N2CCC(C(=O)O)(n3ccc(C(C)(C)C)n3)CC2)n1`, for which the INHIBITION is 3.84%.
For `O=C(CN1C(=O)CCC1=O)N1CCOC2(CCOCC2)C1` the value was 32.4%; for `CC(C)c1ccc(S(=O)(=O)N2CCCC3(CCCN3S(C)(=O)=O)C2)cc1` (centres undefined), -3.33%; for `COCC(=O)N1CCCn2c(CN3CCCCC3)nnc2C1`, 20.1%.
As for `COCCOc1ccnc(-c2noc([C@@H]3CCCN3CC(C)C)n2)c1`, the INHIBITION worked out at -15.6%.
With `COc1ccc(CN2CCc3ncnc(C4CC4)c3CC2)cc1`, the INHIBITION is 47.4%.
Take `O=C(c1ccccn1)N1CCc2ncnc(N3CCOCC3)c2CC1`: the INHIBITION is -64.5%.
On to `O=C(NCc1csc(-c2cnccn2)n1)c1cnn2c1CCCC2`, for which the INHIBITION is given as 8.7%.
On to `O=C(CCc1ccccc1F)NS(=O)(=O)c1ccc2c(c1)OCCO2`, for which the INHIBITION stood at 50.3%.
Regarding `COc1ccc(-c2noc(C(N)CCSC)n2)cc1OC` (centres undefined), the INHIBITION came out at 46.6%.
For the compound `COc1ccccc1C(=O)NCCCN1CCCC1C(=O)N(C)C` (centres undefined), the INHIBITION was determined as -1.85%.
Consider `c1cnc2[nH]c(C3CCNCC3)c(CN3CCOCC3)c2c1`, for which the INHIBITION was 6.32%.
As for `COCCN1CCC(CN(C)c2nc3c(s2)c(C)nn3C)CC1`, the INHIBITION worked out at 64.4%.
`Nc1nnc(Cn2nnc(-c3ccccc3F)n2)s1`: the INHIBITION turned out to be 61.8%.
For `CC(=O)N1CCCC(c2nnc3n2CCN(C(=O)C2CCCCC2)C3)C1` (centres undefined) the value was 33.39%; for `CC(C)(C)OC(=O)N1CCC(C(=O)NCc2cc3ccccc3[nH]2)C1` (centres undefined), -8.4%; for `Cc1cn2c(n1)CCC(NC(=O)c1ccc(S(C)(=O)=O)o1)C2` (centres undefined), 42.3%.
Turning to `CN(C)CCN1CCO[C@H]2CCN(C(=O)c3cccs3)CC[C@@H]21`, the INHIBITION is listed as 54.1%.
For `Clc1cccc(Cl)c1CNCCOc1ccccn1` the value was 60%; for `Cc1cccc(CN2CCC3(CCN(c4ncccn4)C3)C2=O)c1` (centres undefined), -23.3%.
Take `CCC(C(=O)N1CCN(S(=O)(=O)N2CCCC2)CC1)n1cccn1` (centres undefined): the INHIBITION is 13%.
As for `CC(Cn1ccnc1)NC(=O)C1(c2ccccc2)CC1` (centres undefined), the INHIBITION was 46.2%.
The value for `CN(Cc1nc2ccccc2o1)C1CCCN(c2cccnn2)C1` (centres undefined) was 28.8%; that for `Cc1ccc(CN2CCN(C3CCCC3)CC2CCO)o1` (centres undefined) was 50.9%; that for `O=C(O)c1ccccc1-n1cnc(CN2CCCCCC2)c1` was 14.6%.
In the case of `O=C(Cc1ccccn1)N1C[C@H]2CC[C@@H](C1)N(Cc1ccccc1)C2=O`, the INHIBITION was -4.86%.
Consider `CCOCc1cnc2n1CCN(C(=O)c1ccoc1C)C2C` (centres undefined), for which the INHIBITION stood at 48.4%.
For the compound `Cc1cc(NC(=O)CN(CC(C)O)c2ccccc2)on1` (centres undefined), the INHIBITION came to 51.3%.
For `CCS(=O)(=O)N1CCC[C@]2(C(=O)N(C)C)CN(c3ncccn3)C[C@@H]2C1` the value was -47.6%; for `Cc1cccc(CN2CCc3nnc(Cn4cccc4)n3CC2)n1`, 23.5%.
As to `CC(=O)N1CCC(c2cncc(Cl)n2)CC1`, the INHIBITION came out at 1.62%.
As for `CCOc1ccnc(N2CCN(C(=O)CCc3ccncc3)CC2)n1`, the INHIBITION was -17%.
As to `CSc1ncccc1C(=O)N1C[C@@H]2CC[C@H]1CN(CC(=O)N(C)C)C2`, the INHIBITION is 22.8%.
As to `COc1ncccc1C(=O)N1CC[C@]2(C[C@@H](Oc3cccnc3)CO2)C1`, the INHIBITION came to 6.66%.
For `CCc1nc(CN(C)C2CCCN(c3cccnn3)C2)no1` (centres undefined), the INHIBITION was 14.1%.
Turning to `CN(Cc1ccccc1OC(F)(F)F)C(=O)C1CCCN(C(N)=O)C1` (centres undefined), the INHIBITION is listed as -116%.
On to `Cc1nc(CN2CC[C@H]3[C@H]2CCN3c2nncs2)cs1`, for which the INHIBITION turned out to be 40.8%.
For `Cn1cc(CN2CCc3ncnc(N4CCCC4)c3CC2)cn1` the value was 30.5%; for `O=C(Nc1ccccc1)N1C2CCC(O)(CC2)C1CO` (centres undefined), 44.9%.
Take `Cc1ccc(N2CCC3(CC2)CC(OCC(=O)N(C)C)CO3)nn1` (centres undefined): the INHIBITION is 29%.
As for `CCN1CCCC(c2nc(O)c3cc(C)ccc3n2)C1` (centres undefined), the INHIBITION is listed as 16.8%.
In the case of `Cc1nc(N2CCCC2)ncc1-c1cc(O)nc(N2CCCCC2)n1`, the INHIBITION amounted to 36.6%.
The value for `CCCc1cc(C(=O)N(C)Cc2cccc3cnccc23)n(C)n1` was 6.33%.
Regarding `CCCN(C(=O)c1ccccn1)c1nc2c(s1)CCc1c-2cnn1C`, the INHIBITION came out at 63.1%.
Consider `CC(=O)N1CCC(c2cccc(Oc3ccccc3)n2)CC1`, for which the INHIBITION stood at 9.98%.
Regarding `O=C(O)COc1ccc(Cl)cc1CN1CCC2(CCOCC2)CC1`, the INHIBITION came to 64.5%.
With `CC(C)N1C(=O)C[C@H]2[C@@H]1CCN2C(=O)c1ccco1`, the INHIBITION turned out to be 53.9%.
As to `COCC1CN(S(=O)(=O)c2ccc(C)cc2)Cc2c1cnn2C` (centres undefined), the INHIBITION was found to be 34.9%.
As for `CCOC(=O)N1CC(=O)N(Cc2ccc(OC)cc2)CC(O)C1` (centres undefined), the INHIBITION was determined as 68.4%.
As for `CC(O)CN1CCC(CN(C)Cc2cccc(C(=O)N(C)C)c2)CC1` (centres undefined), the INHIBITION is on record as 21.5%.
Regarding `CN1CCCC(c2ccc(N3CCOCC3)cn2)C1` (centres undefined), the INHIBITION was -2.48%.
Turning to `CNC(=O)[C@@H]1[C@@H](c2ccccc2)CN2CCN(Cc3ccco3)C[C@H]12`, the INHIBITION was 57%.
On to `O=C(c1ccoc1)N1CCCC2(CCC(=O)N2Cc2cccnc2)C1` (centres undefined), for which the INHIBITION was 42.3%.
Consider `CN(C)c1nc2c(c(N3CCC(O)CC3)n1)CN(CC(C)(C)C)CC2`, for which the INHIBITION is 22.4%.
For the compound `CCc1ccc(S(=O)(=O)N2CC3(COC(C)(C)OC3)C2)s1`, the INHIBITION amounted to 42.7%.
Turning to `COc1ncccc1CNCc1cnc(N2CCOCC2)nc1`, the INHIBITION stood at -65%.
The value for `CNC(=O)CN1CCC(CN(C)CCSc2ccccc2)CC1` was -70.7%; that for `CCN(C(=O)COc1nc(Cc2ccc(F)cc2)no1)C1CC1` was -50.7%; that for `O=C(CSCc1ccccn1)N(Cc1ccsc1)C1CC1` was 36.2%.
For the compound `O=C(C1CC1)N1CC2(CCNCC2)C1`, the INHIBITION came to -1.12%.
For `CC[S+]([O-])CCc1nc(CC(C)C)nn1-c1ccc2c(c1)OCCO2` (centres undefined) the value was 30.3%.
Take `C[C@@H](NCc1cccc(Cl)c1)c1onc(-c2ccc(F)cc2)c1C(=O)O`: the INHIBITION amounted to -3.58%.
As to `CCc1nc(C)c(C(=O)N2C[C@@H](C(=O)O)[C@H](C3CC3)C2)s1`, the INHIBITION is 63%.
`c1cnn(CC2CCCCN2Cc2nc(-c3ccoc3)no2)c1` (centres undefined): the INHIBITION turned out to be 31.8%.
Consider `c1coc(CN2CCO[C@@]3(CCC[C@@H]3COCc3nccs3)C2)c1`, for which the INHIBITION amounted to 53.2%.
The value for `O=C1Nc2ccccc2C12CCCN(Cc1ccncc1)C2` (centres undefined) was 16.6%.
